Some test systems named below: SK-MEL-2 melanoma; SN12C renal; UO-31 renal; TK-10 renal; ACHN renal; CAKI-1 renal; CCRF-CEM leukemia; SR leukemia; RPMI-8226 leukemia; OVCAR-8 ovarian; OVCAR-5 ovarian; OVCAR-4 ovarian; SK-OV-3 ovarian; IGROV1 ovarian; OVCAR-3 ovarian; NCI/ADR-RES ovarian; A498 renal; MOLT-4 leukemia; HS 578T breast.
Holding throughout (test): NCI-60 one-dose screen, 48 h (100 = growth as untreated, 0 = no growth, -100 = all killed)
What all share (details): 10 µM unless noted

Each structure is given as a SMILES string. The panel holds about 83,000 compounds, 20% with a hit somewhere; the sample as a whole holds those more often.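 A percent growth of 40 corresponds to 60% growth inhibition; 0 means no net growth; -100 means all cells died. Active threshold: below 10.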 Values without a mark were called inactive. Activity calls are given as the source filed them.

Turning to `Oc1ccc(Br)cc1Sc1cc(Br)ccc1O`, the growth in the assay with SK-MEL-2 melanoma was 54.4%; in the assay on SN12C renal, 23.9%; with UO-31 renal it was 32.9%; in the assay with TK-10 renal it was 115%; in the assay on ACHN renal, 47.8%; in the assay with CAKI-1 renal, 99.7%. The growth was 34.3% with CCRF-CEM leukemia; 41.4% in the assay with SR leukemia; 4.14% (active) with RPMI-8226 leukemia; 51.4% in the assay with OVCAR-8 ovarian; 105% in the assay with OVCAR-5 ovarian; 37.3% in the assay on OVCAR-4 ovarian. For the same compound, the growth is 98.3% with SK-OV-3 ovarian, 81.5% in the assay with IGROV1 ovarian, 28.9% in the assay with OVCAR-3 ovarian and 31.4% with NCI/ADR-RES ovarian.
Consider `CC(C)N=C(N)/N=C(\N)Nc1ccc2ccc3ccccc3c2c1`, for which the growth in the assay on SK-MEL-2 melanoma was -81.8% (active); in the assay with SN12C renal, -84.6% (active); in the assay with TK-10 renal, -89.6% (active); in the assay with ACHN renal it was -89.2% (active); in the assay on CAKI-1 renal, -81.1% (active); with A498 renal, -73.7% (active). Besides, the growth is 12.3% with CCRF-CEM leukemia; -3.58% (active) with MOLT-4 leukemia; -47.3% (active) in the assay on SR leukemia; -26.9% (active) in the assay with RPMI-8226 leukemia; -60.2% (active) in the assay with OVCAR-8 ovarian; -88.5% (active) in the assay with OVCAR-5 ovarian. For the same compound, the growth in the assay with OVCAR-4 ovarian is -56.9% (active); in the assay with SK-OV-3 ovarian, -63.3% (active); in the assay with IGROV1 ovarian, -56.7% (active); with OVCAR-3 ovarian, -83% (active); in the assay with NCI/ADR-RES ovarian it was 41.5%.
For `CCCCCCN(CCCCCC)CCCNc1nccc2ccccc12`, the growth was 21.4% with SK-MEL-2 melanoma; 18.7% in the assay on SN12C renal; 15.2% in the assay on UO-31 renal; 39.8% in the assay with TK-10 renal; 19.2% in the assay with ACHN renal; 21.4% with CAKI-1 renal. The growth with CCRF-CEM leukemia is 12.4%; in the assay on MOLT-4 leukemia, 11.8%; in the assay with SR leukemia, -9.78% (active); with RPMI-8226 leukemia, -22.8% (active); in the assay on OVCAR-8 ovarian it was 12%; in the assay with OVCAR-5 ovarian it was 38.1%. Also, the growth was 23.4% in the assay on OVCAR-4 ovarian; 41.9% in the assay on SK-OV-3 ovarian; 12.5% in the assay on IGROV1 ovarian; -6.31% (active) in the assay with OVCAR-3 ovarian; 12.4% with HS 578T breast; 19.4% in the assay on NCI/ADR-RES ovarian.
Take `CCCCCCCCCCCCN1C(C)=CS/C1=C\C=C\c1scc(C)[n+]1CCCCCCCCCCCC`: the growth in the assay with SK-MEL-2 melanoma was 1.51% (active); in the assay with SN12C renal it was 18.2%; in the assay with UO-31 renal it was 62.6%; with TK-10 renal it was 11.9%; in the assay on ACHN renal, 38.6%; in the assay on CAKI-1 renal it was 27.5%. The growth in the assay on CCRF-CEM leukemia is 20%; in the assay with MOLT-4 leukemia, 11.1%; in the assay on SR leukemia, -4.71% (active); in the assay on RPMI-8226 leukemia, -11.3% (active); with OVCAR-8 ovarian it was -8.26% (active); in the assay on OVCAR-5 ovarian it was 61%. Further, the growth was 34.2% in the assay with OVCAR-4 ovarian; 50.3% in the assay on SK-OV-3 ovarian; 42.8% in the assay with IGROV1 ovarian; 31.9% in the assay on OVCAR-3 ovarian; 76.6% with HS 578T breast; 68% in the assay on NCI/ADR-RES ovarian.
Turning to `N#CC1c2ccccc2C=CN1C(=O)CCCl` (configuration not stated), the growth is 94.1% with SK-MEL-2 melanoma; 107% with SN12C renal; 60.6% in the assay on UO-31 renal; 14.9% in the assay with TK-10 renal; -6.33% (active) with ACHN renal; 132% in the assay on A498 renal. Besides, the growth in the assay with CCRF-CEM leukemia was 8.12% (active); in the assay with MOLT-4 leukemia, 81.3%; in the assay with SR leukemia it was 5.98% (active); with RPMI-8226 leukemia, 24.3%; in the assay on OVCAR-5 ovarian, 108%; in the assay on OVCAR-4 ovarian it was 108%. In addition, the growth is 97.2% in the assay on SK-OV-3 ovarian; 95.3% with IGROV1 ovarian; 91.4% in the assay on OVCAR-3 ovarian; 104% with HS 578T breast; 102% with NCI/ADR-RES ovarian.
Turning to `CCCCCCCCCCCCCCCc1ccc(C(=O)C[n+]2ccccc2)cc1`, the growth in the assay on SK-MEL-2 melanoma was -80.9% (active); in the assay on SN12C renal, -60.7% (active); in the assay on UO-31 renal, -97.2% (active); in the assay with ACHN renal, -49.3% (active); in the assay on A498 renal, 41.1%; with CCRF-CEM leukemia, -62.1% (active). Besides, the growth in the assay with MOLT-4 leukemia is -76.3% (active); with RPMI-8226 leukemia, -62.2% (active); in the assay with OVCAR-8 ovarian it was -46.7% (active); in the assay with OVCAR-5 ovarian it was -44.1% (active); in the assay on OVCAR-4 ovarian it was 34.9%; with SK-OV-3 ovarian, -50.7% (active). The growth was -93.1% (active) with OVCAR-3 ovarian and -37.3% (active) in the assay with HS 578T breast.
`CCCCCCCCCCCC1=NCCCN1CCCC`: the growth in the assay on SK-MEL-2 melanoma was 107%; in the assay with SN12C renal, 98.4%; in the assay on UO-31 renal it was 84.3%; in the assay on TK-10 renal, 108%; in the assay on ACHN renal, 104%; with CAKI-1 renal, 111%. The growth with CCRF-CEM leukemia was 87.4%; in the assay with MOLT-4 leukemia it was 92%; in the assay with SR leukemia, 57.6%; with RPMI-8226 leukemia, 93.4%; with OVCAR-8 ovarian, 101%; in the assay on OVCAR-4 ovarian, 101%. Also, the growth in the assay with SK-OV-3 ovarian is 102%; in the assay with IGROV1 ovarian, 105%; in the assay with OVCAR-3 ovarian it was 104%; in the assay with HS 578T breast it was 112%; in the assay with NCI/ADR-RES ovarian it was 96.8%.
As for `Cc1ccc(Nc2ccc(O)c3c2C(=O)c2c(O)ccc(Nc4ccc(C)cc4)c2C3=O)cc1`, the growth in the assay with SK-MEL-2 melanoma was 118%; in the assay on SN12C renal it was 106%; in the assay with UO-31 renal, 82.7%; in the assay on ACHN renal, 100%; in the assay with CAKI-1 renal, 92.9%; in the assay with A498 renal it was 97.4%. Also, the growth in the assay on CCRF-CEM leukemia is 95.5%; with MOLT-4 leukemia it was 109%; with SR leukemia, 108%; with RPMI-8226 leukemia it was 96.6%; in the assay on OVCAR-8 ovarian, 91.4%; with OVCAR-5 ovarian it was 106%. In addition, the growth with OVCAR-4 ovarian was 111%; in the assay with SK-OV-3 ovarian it was 108%; with OVCAR-3 ovarian, 113%; with HS 578T breast it was 103%; in the assay on NCI/ADR-RES ovarian, 107%.
With `CCCCC(CCc1ccc([N+](=O)[O-])cc1)(C(C)=O)C(=O)OCC` (configuration not stated), the growth was 99.6% in the assay on SK-MEL-2 melanoma; 103% with SN12C renal; 67.7% in the assay on UO-31 renal; 97.3% in the assay with TK-10 renal; 96.8% in the assay on CAKI-1 renal; 50.6% with A498 renal. In addition, the growth was 94.5% with CCRF-CEM leukemia; 90.3% in the assay with MOLT-4 leukemia; 63.5% in the assay on SR leukemia; 96.2% in the assay with RPMI-8226 leukemia; 104% with OVCAR-8 ovarian; 105% in the assay with OVCAR-5 ovarian. The growth was 89.5% in the assay on OVCAR-4 ovarian; 112% with SK-OV-3 ovarian; 101% in the assay on IGROV1 ovarian; 96.4% in the assay with OVCAR-3 ovarian; 92% in the assay with HS 578T breast; 104% in the assay on NCI/ADR-RES ovarian.
